HT1080-NT tox: kills 2HG-producing HT-1080-NT fibrosarcoma cells; HT-1080-NT fibrosarcoma viability, CellTiter-Glo ATP luminescence, 48 h; AID 686970; hit rate 1.6% among 360,000; Potency, µM (series often up to 46.1 µM), for inactives: at the highest dose activity, negative = less viability, actives largely listed as cytotoxic;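 also: NT is the 2HG producing partner of a matched IDH1 knockdown line; 0% = DMSO-treated cells and -100% = media-only wells without cells; nearly all actives have a fitted effect of over 55% in size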
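Viability of the 2HG-overproducing fibrosarcoma line after 48 hours of compound exposure at 37 degrees C was determined by luminescence with CellTiter-Glo, and concentration-effect curves were then fitted and categorized.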
KB-V1 cytotox: KB-V1 MDR subline cytotoxicity; KB-V1 MDR cells viability, CellTiter-Glo, 72 h; Potency, µM (series often up to 46.1 µM), most hits filed as cytotoxic; hit rate 3.4% among 400,000; AID 1347076; also: % is scaled to controls: 0 for no effect and ±100 for the full control effect; nearly all actives have a fitted effect of over 60% in size
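Compound-treated KB-V1 multidrug-resistant cells, 72 h, 37 degrees C; viability by CellTiter-Glo. Fitted qHTS curves give the values.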
ATXN viability: viability counter-screen for ATXN expression inhibitors; S2 cells (HEK-293 line with an ATXN2-luciferase reporter) viability, CellTiter-Fluor protease fluorescence, 24 h; Potency, µM (highest dose often 56.7 µM), hits mostly cytotoxic; hit rate 0.49% among 400,000; also: nearly all actives have a fitted effect of over 40% in size
HT1080 IDH1KD tx: kills HT-1080 cells with IDH1 knockdown. HT-1080 IDH1 knockdown viability, ATP luminescence, 48 h. Potency, µM (titrated, usually from 46.1 µM), inactives show at the highest dose activity, negative = toxicity, hits mostly cytotoxic. hit rate 2% among 360,000. AID 686971;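 also: 0% = DMSO wells and -100% = cell-free medium wells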
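Using the IDH1-knockdown HT-1080 line run in the same batch and compound series as the NT line, viability after 48 h at 37 °C was determined by CellTiter-Glo luminescence and expressed as % activity.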
ATXN2 expr inh: inhibitors of ATXN2 expression. HEK-293 ATXN2-luciferase reporter, luminescence, 24 h. Potency, µM (highest dose often 57 µM), inactives show top-dose activity change, negative = inhibition, hits mostly inhibitors. hit rate 0.72% among 360,000; also: % is scaled to controls: 0 for no effect and ±100 for the full control effect; nearly all actives have a fitted effect of over 55% in size
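qHTS (up to 57 uM final) was run with 24 h compound exposure of reporter cells at 37 °C. Each well was multiplexed: SteadyGlo luminescence measured ATXN2-luciferase expression after a fluorogenic Gly-Phe-AFC viability readout (25 uM final).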
KB-3-1 tox: KB-3-1 parental cell cytotoxicity. Potency, µM (highest dose often 46.1 µM), actives largely listed as cytotoxic. hit rate 1.4% among 400,000. KB-3-1 viability, CellTiter-Glo ATP luminescence, 72 h; also: % is scaled to controls: 0 for no effect and ±100 for the full control effect; nearly all actives have a fitted effect of over 60% in size
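Parental KB-3-1 viability, qHTS format: 72 h compound exposure, 37 °C; CellTiter-Glo; media-only wells and DMSO plates as controls; concentration-effect fits on corrected data.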
* marks the source's active call; other numbers are inactive results; i = inactive; ? = inconclusive; · = no result given; ! = repeats disagree; [ ] = dose if it differs, or a comment. Most compounds without a hit are left out; they make up all but 6.2% or so of the library. Calls follow the shape of the dose curve; as a rule, active = well fitted curve in the direction sought with a large enough effect; inconclusive = small, poorly fitted or top-dose-only effect, or another doubt; inactive = no such curve, though single readings can be large; an effect the other way counts as inactive or inconclusive. Potency is read from the fitted curve at half-maximal effect.

SMILES | HT1080-NT tox | KB-V1 cytotox | ATXN viability | HT1080 IDH1KD tx | ATXN2 expr inh | KB-3-1 tox
COc1cc(/C=N/NC(=O)COc2cccc(F)c2)ccc1OS(=O)(=O)c1ccc(C)cc1 | -1% | 5.8µM* | i | ? | 17% | ?
COc1ccc(C(=O)NCCn2cc(SCC(=O)Nc3cc(C)on3)c3ccccc32)cc1OC | -9% | i | i | -5% | 0% | i
CSc1ccc(-c2nc3cccc(C)n3c2Nc2ccc3c(c2)OCO3)cc1 | · | i | ? | · | 5% | i
c1ccc(-c2ccc3[nH]ccc3c2)cc1 | 12% | i | i | 5% | 46% | i
COc1ccc(Nc2ncc(C(=O)Nc3cc(Cl)c(OC)cc3OC)c3ccccc23)cc1 | · | i | i | · | 9% | i
OCC1OC(n2nc3ccccc3n2)C(O)C(O)C1O (centres undefined) | -13% | i | i | -3%[9.24 µM] | 4% | i
Fc1ccc(-n2cc(-c3ccccc3)c3c(NN4CCOCC4)ncnc32)cc1 | 11% | 7.3µM* | i | 5% | -35% | ?
NNC(=O)c1cc2ccccc2[nH]1 | ? | i | ? | 2.1µM* | -7% | ?
Cc1nc2ccccn2c1-c1csc(Nc2ccc(C(=O)O)cc2)n1 | 2.1µM* | ? | i | 3.3µM* | 2% | ?
COc1cccc(NC(=O)C2(C)CCN2C(=O)CC2CCCC2)c1 (centres undefined) | 9% | 16µM* | i | -8% | 3% | i
COc1cc(C)c(NC(=O)c2cccc(S(=O)(=O)N3CCCC3)c2)cc1OC | -1% | i | i | 12% | -7% | i
CCN1C(=O)/C(=C2/C(=O)N3c4c(cc(OC(C)=O)cc42)C(C)=CC3(C)C)SC1=S | ? | i | i | -1% | -9% | i
CCN(CC)C(=O)CSC1=N/C(=C/c2ccco2)C(=O)N1c1ccc(OC)c(Cl)c1 | -11% | i | 5µM* | 0% | ? | i
C/C(=N\NC(=O)c1cc(C)nc2ccccc12)c1ccc([N+](=O)[O-])cc1 | -14% | i | i | -25% | -4% | i
COC(=O)c1cc(Cl)ccc1OC | · | · | i | · | 7% | ·
CC1=C(C(=O)N2CCCCCC2)CC(CC(=O)NCCCN(C)C)C(=O)N1CCCN1CCCC1=O (centres undefined) | 6% | i | · | 16% | · | ·
CSc1ccc(/C=C/c2cc(=O)c3ccccc3[nH]2)cc1 | -9% | 3.7µM* | i | -14% | 6% | i
O=C(COc1ccc(Br)cc1CNC1CCCCC1)NCCc1ccccc1 | 23µM* | ? | ? | 18µM* | -39% | ?
O=C(c1cccc(Br)c1)c1nc2ccccc2[nH]c1=O | 18% | i | i | 3% | 4% | i
COc1ccc(-n2ncc3c(N4CCN(c5cc(C)ccc5C)CC4)ncnc32)cc1 | -1% | i | i | 2% | 9% | i
Cc1ccc(S(=O)(=O)N2CCCOC2CNC(=O)C(=O)NCCN2CCOCC2)cc1 (centres undefined) | -2% | i | i | -5% | -3% | i
CCOC(=O)C1CCCN(C(=O)c2nn(-c3ccc(C)cc3)c(=O)c3c2c2ccccc2n3C)C1 (centres undefined) | · | i | i | · | 7% | i
Cc1nn(-c2ccc(F)cc2)c(-n2cccc2)c1C(=O)N1CCN(c2ccc(F)cc2)CC1 | · | 16µM* | ? | · | -38% | ?
CCn1c(C)nc2cc(C(=O)NN=C(C)c3ccc(C#N)cc3)ccc21 | -10% | i | i | -1% | 8% | i
COc1ccccc1-c1ccc(C(=O)NCCN2CCOCC2)c(N2CCN(c3ccccc3F)CC2)n1 | · | · | i | · | · | ·
SMILES | HT1080-NT tox | KB-V1 cytotox | ATXN viability | HT1080 IDH1KD tx | ATXN2 expr inh | KB-3-1 tox
CCOC(=O)[C@]12CCC=C1N(Cc1ccc3c(c1)OCO3)C(=O)[C@H](CC(=O)NCc1ccc(OC)c(OC)c1)C2 | -2% | i | ? | 1% | 9% | i
Cc1cc(C)c(S(=O)(=O)N2CCCOC2CNC(=O)C(=O)NCCc2c[nH]c3ccccc23)c(C)c1 (centres undefined) | -1% | 16µM* | i | -28% | -39% | i
CCOC(=O)c1ccc(NC(=O)c2ccc3c(c2)NC(=O)c2ccccc2S3)cc1 | · | ? | ? | · | -20% | i
COCCNC(=O)CCc1c(C)nc2c(c(C)nn2-c2ccc(C)cc2)c1C | 3% | i | i | -6% | · | i
COc1cc(/C=C(/C#N)C(=O)NCCc2c[nH]c3ccccc23)ccc1OCc1ccccc1F | -2% | ? | 10µM* | -8% | 7.1µM* | ?
CCOCCCNC(=O)/C(C#N)=C/c1ccc([N+](=O)[O-])o1 | ? | i | 19µM* | 7.3µM* | ? | i
Cc1ccc(NC(=O)N2CCN3CCCCC3C2)cc1F (centres undefined) | · | i | i | · | 22% | i
CCOC(=O)C1=C(C)NC(SC)=C(C#N)C1CC(C)C (centres undefined) | 1.8µM* | 5.2µM* | ? | 2.6µM* | -31% | 4.1µM*
Oc1ccc(/C(Cc2ccccn2)=N\Nc2ccccc2)c(O)c1 | ? | ? | i | 9.2µM* | · | i
CC[C@@]1(c2ccccc2OC)ON(c2ccccc2C(F)(F)F)C1=O | -27% | ? | · | ? | 22µM* | ?
CC(NC(=O)C1CCOCC1)c1nnc2n1CCN(Cc1ccc(F)cc1)CC2 (centres undefined) | · | · | i | · | · | ·
COc1nc(OC)nc(N2CCC(C(=O)NC3CCCCCC3)CC2)n1 | -1% | 10µM* | i | 1% | -8% | i
Nc1nonc1C(=O)NCCNCc1c(OCc2ccccc2F)ccc2ccccc12 | ? | i | ? | 10µM* | ? | ?
COc1ccc(Cn2c(O)c(C=Nc3ccc(O)cc3)c3ccccc3c2=O)cc1 | -21% | 21µM* | i | ? | ? | ?
COc1ccc(C(=O)NCCCNC(=O)c2cnccn2)cc1Br | 0% | i | i | 14% | 2% | i
O=C(Nc1ccc2c(c1)OCCO2)C(C1CC1)N1CCN(c2ccc(F)cc2)CC1 (centres undefined) | ? | i | ? | 15% | -11% | i
CCOC(=O)c1cc(-c2ccccc2)n(CCCC(=O)Nc2cc(C)ccc2OC)c1C | · | i | · | · | · | i
CCc1ccccc1NC(=O)Cn1c(=O)n(CCc2ccccc2)c(=O)c2sc3ccccc3c21 | · | i | i | · | 9% | i
Nc1ccc(-c2cc(NC=O)c3ncc(-c4cccc(C(F)(F)F)c4)n3c2)cn1 | -8% | i | i | -26% | ? | i
O=C(COC(=O)c1ccccc1NS(=O)(=O)c1cccs1)NCC12CC3CC(CC(C3)C1)C2 | 3% | 15µM* | ? | -9% | 1% | i
FC(F)(F)c1cc(CCN2CCNC[C@@H]2CC2CCCCC2)cc(C(F)(F)F)c1 | ? | i | · | ? | 22µM* | i
